The list is not random: actives were taken first. Their share in the collection is about 4%.
PAX8 inh HTS = inhibitors of PAX8-driven TPO luciferase reporter, primary screen, RMG-I cells, single concentration | SteadyGlo, 24 h | inhibition, % at 12.6 µM | 360,000 tested, 1.2% active | AID 652154, 2013;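 active = mean replicate inhibition at least 60% with every replicate also reaching 60%; inconclusive = only one of the two criteria is met; inactive = mean below 60% and not all replicates reaching 60%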;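 note: luciferase light reporting Pax8 driven TPO promoter activity; plate controls were median of neutral control wells for no effect and mitoxantrone controls for full effect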
Wnt bcat act = Wnt/beta-catenin pathway activators, primary screen, cell-based, plate reader, single point | Wnt/beta-catenin reporter cell assay, activator | AID 743398, 2014 | 300,000 tested, 1.2% active | activation, % at 9.35 µM; in the data active = activation above about 30%, passing the limit was not always enough; inconclusive = no clear call, values can overlap the other calls;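 note: 0% = neutral control wells and 100% = positive control wells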
TRPM1 prom inh = inhibitors of MITF-dependent TRPM1 promoter reporter, primary screen, cell-based, SK-MEL-5, single point, luciferase; SK-MEL-5 TRPM1 promoter luciferase, 24 h; inhibition, % at 12.5 µM; 330,000 tested, 0.83% active; AID 488899, 2010;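 active = mean inhibition across replicates of 60% or more, whatever share of single replicates reaches that level; inconclusive = some that reach 60%, reason not given; inactive = mean inhibition across replicates below 60%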
MITF TRPM1 HTS = activators of MITF-driven TRPM1 promoter reporter, primary screen, cell-based, SK-MEL-5, luciferase, single point. activation, % at 12.5 µM. AID 588334, 2011. SK-MEL-5 TRPM1-promoter luciferase, 24 h; % of positive control, neutral wells = 0. 300,000 tested, 0.75% active;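 active = mean activation of at least 80% with every replicate also reaching 80%; inconclusive = mean reaches 80% but some replicate falls short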;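 note: 0% = neutral control wells and 100% = parthenolide positive control wells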
esBAF inh = Bmi1 luciferase reporter increase in mESCs, primary screen, esBAF inhibitor project, mouse ES cells, Bmi1 luciferase knock-in, single point | 24 h; 100% = twice the neutral-well signal | reporter increase, % at 12.5 µM | 350,000 tested, 2% active; in the data active = activation above about 40%; inconclusive = no clear call, values can overlap the other calls;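 note: 0% = median of the plate's neutral control wells and 100% = double that signal; a rise in the Bmi1 reporter signal indicates esBAF inhibition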
EWS-Fli block = EWS/Fli-driven NR0B1 reporter inhibitors, primary screen, A673 cells, NR0B1 luciferase, luminescence, MLPCN library; inhibition, % at 12.6 µM; viability-normalised; AID 651661, 2012; 350,000 tested, 0.67% active;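 active = mean inhibition of at least 50% after viability correction, with every replicate also passing that limit; inconclusive = mean reaches 50% but only one of two replicates passes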;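 note: firefly luciferase signal divided by Alamar Blue viability fluorescence both relative to DMSO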
The depositor's hits bear a star; ? = inconclusive; · = no result shown.

SMILES	PAX8 inh HTS	Wnt bcat act	TRPM1 prom inh	MITF TRPM1 HTS	esBAF inh	EWS-Fli block
COc1ccc(-c2sc3cc4c(cc3c2C#Cc2cncn2C)OCO4)cc1	10	-3	-20	20	8	10
COCC(=O)N1[C@@H](C#N)[C@@H](c2ccc(C3=CCCCC3)cc2)[C@@H]1CO	-3	·	·	·	1	-6
CN(C)S(=O)(=O)c1cccc(COc2cccnc2[N+](=O)[O-])c1	7	-2	0	3	-3	3
C(=N\N=C\c1ccccn1)/c1ccccn1	-8	0	2	-1	8	4
C[C@H]1CCCCO[C@@H](CN(C)S(=O)(=O)c2ccc(F)cc2)[C@@H](C)CN([C@@H](C)CO)C(=O)c2cc(NC(=O)NC3CCCCC3)ccc2O1	66*	·	·	·	1	8
Cn1ncc2c(O/N=C(\N)c3ccc(C(C)(C)C)cc3)ncnc21	·	·	80*	·	·	·
CCN(CC)CCNC(=O)c1ccc(NC(=O)c2ccc3c(c2)CCC3)cc1	-12	-1	-62	68	15	-16
CCS(=O)(=O)Nc1ccc2c(c1)C(=O)N(C)C[C@@H](OC)[C@@H](C)CN(Cc1ccccn1)[C@@H](C)CO2	·	·	·	·	·	-4
CCC(=O)Nc1ccc2c(c1)OC[C@H](C)N(C(=O)CC)C[C@@H](C)[C@H](OC)CN(C)C2=O	·	·	·	·	-5	-1
Cc1ccc(NC(=O)CN(C)S(=O)(=O)c2cccs2)c(Br)c1	-94	1	-15	11	32	25
CO[C@H]1CN(C)C(=O)c2ccc(NS(=O)(=O)c3ccc(-c4ccccc4)cc3)cc2OC[C@@H](C)NC[C@H]1C	17	·	·	·	3	1
CCCNC(=S)Nc1cc2oc3ccccc3c2cc1OC	7	1	-8	9	·	·
C[C@@H]1CN([C@@H](C)CO)S(=O)(=O)c2ccc(C3=CCCC3)cc2O[C@@H]1CN(C)Cc1cccc(C(=O)O)c1	15	·	·	·	-5	-12
COc1ccc(C(=O)NCCC2=CCCCC2)cc1OC1CCN(C(C)C)CC1	-32	16	-29	27	60*	1
Cc1cnc(NC(=O)CCCNC(=O)c2ccc(Cl)cc2)s1	-192	52*	-34	38	42*	-67
C[C@H](CO)N1C[C@H](C)[C@@H](CN(C)Cc2ccc(Cl)c(Cl)c2)Oc2ccc(NS(=O)(=O)c3ccc(Cl)cc3)cc2CC1=O	70*	·	·	·	0	15
[O-][n+]1c(/C=C/c2ccccc2)ccc2ccccc21	-21	37*	-25	21	1	38
CCCC(=O)N1CC2(C1)CN(C(=O)C1CCCCC1)[C@H](CO)c1[nH]c3cc(OC)ccc3c12	-1	·	·	·	·	6
O=C(NN=C(c1ccccc1)c1ccccn1)c1ccccc1	77*	-5	67*	-68	·	-2
O=C(NC1CC1)C1CCN(S(=O)(=O)c2ccc(Cl)c([N+](=O)[O-])c2)CC1	51	-6	75*	-77	6	50
C[C@H](CO)N1C[C@H](C)[C@H](CN(C)S(C)(=O)=O)OCCCC[C@H](C)Oc2ccc(NS(=O)(=O)c3cccs3)cc2C1=O	·	·	·	·	-1	-5
Cc1cc(C(=O)CN2C(=O)c3ccccc3S2(=O)=O)c(C)n1CC1CCCO1 (stereo not drawn)	·	·	83*	·	-85	·
COC(=O)CCc1sc(Nc2ccccc2)nc1-c1ccc(OC)cc1	-119	42*	-61	61	·	·
O=C(Cc1ccccn1)N[C@H]1CC[C@@H](CC(=O)N2CCCCC2)O[C@H]1CO	-6	·	·	·	3	3
O=[N+]([O-])c1nn(-c2ccc(Cl)cc2)n(O)c1=NCc1ccccc1	-33	40*	-8	11	23	-44
SMILES	PAX8 inh HTS	Wnt bcat act	TRPM1 prom inh	MITF TRPM1 HTS	esBAF inh	EWS-Fli block
CC1=C(C(=O)N2CCC=CC2=O)Cc2ccccc21	95*	·	·	·	·	12
O=C1[C@@H]2[C@H](C(=O)N1C[C@@H](COCc1ccccc1)Oc1cccc3c1S(=O)(=O)N(CCc1ccc(F)cc1)C[C@H](COCc1ccccc1)O3)[C@@H]1C=C[C@H]2C1	26	-4	·	·	·	11
Cn1nnnc1Sc1ncnc2scc(-c3ccccc3Cl)c12	91*	-2	44	-42	-14	17
O=C(Nc1ccccc1F)N1CCCCN2[C@@H](CO)[C@@H](c3ccc(/C=C/c4ccccc4)cc3)[C@@H]2C1	76*	·	·	·	-2	26
Cc1onc(-c2c(F)cccc2Cl)c1C(=O)Nc1nc2ccccc2[nH]1	·	·	-2	10	18	·
COc1ccccc1S(=O)(=O)N[C@H]1CC[C@H](CC(=O)NCc2cc(F)cc(F)c2)O[C@H]1CO	-1	·	·	·	·	-5
COc1ccc(S(=O)(=O)Nc2ccc3c(c2)CC(=O)N([C@H](C)CO)C[C@H](C)[C@@H](CN(C)Cc2ccc(C(=O)Nc4ccccc4N)cc2)O3)cc1	·	·	·	·	-14	33
CCOC(=O)CN(C(=O)CSc1nnc(-c2ccncc2)n1CCCOC)c1ccccc1	11	·	-2	2	·	·
CCNC(=O)NC(=O)COc1ccccc1C#N	·	·	-93	93*	91*	·
CCOC(=O)COc1ccc2nsnc2c1	·	-1	-4	2	-3	·
CC(Sc1ncnc2sc(-c3ccccc3)cc12)C(=O)N1CCNC1=O (stereo not drawn)	-35	8	-40	38	4	-3
Cc1ccc(NCc2nc3ccccc3n2C)cc1C	-67	13	-41	·	51*	-76
COc1ccc(NC(C)=O)cc1S(=O)(=O)Nc1ccccc1C(=O)NCCc1ccccc1	-136	19	-98	99*	55*	-64
Cc1cc(C(=O)COC(=O)c2ccc(O)cc2)c(C)n1Cc1ccco1	-145	?	-72	?	·	-65
Cc1ccc(O)c(C2=NCCNC(C(F)(F)F)=C2)c1	8	-2	12	-12	-7	·
O=C(Nc1ccccn1)C(=O)Nc1ccccn1	-12	39*	-79	70	·	-61
Clc1ccc(-c2cc(CSc3ccccc3)on2)cc1	·	-1	-130	127*	22	·
CCCNC(=O)Nc1ccc2c(c1)OC[C@@H](C)N(C(=O)C1CCOCC1)C[C@H](C)[C@H](OC)CN(C)C2=O	·	·	·	·	·	-5
O=C(Nc1ccc2c(c1)OCCO2)c1coc2ccccc2c1=O	1	·	73*	-69	·	·
Cc1ccc(S(=O)(=O)Nc2ccc3c(c2)C(=O)N([C@H](C)CO)C[C@H](C)[C@@H](CN(C)Cc2ccc(Cl)c(Cl)c2)OCCCC[C@H](C)O3)cc1	66*	·	·	·	-7	-2
CCOCCCNC(=O)c1cc2c(=O)n3cccc(C)c3nc2n1C	15	-7	-3	-1	3	52*
C/C(N)=C(/C#N)C(=O)COC(=O)c1cc(C)n(-c2ccc(F)cc2)c1C	-88	-3	-75	69	67*	-104
CO[C@H]1CN(C)C(=O)c2cc(NC(C)=O)ccc2OC[C@H](C)N(CC2CCCCC2)C[C@@H]1C	-7	·	·	·	3	2
COCC(=O)Nc1ccc2c(c1)C(=O)N(C)C[C@H](OC)[C@H](C)CN(C(=O)c1ccccn1)[C@@H](C)CO2	-3	·	·	·	-1	3
CC(C)C[C@H](N)c1cn([C@@H](Cc2cc3ccccc3[nH]2)C(=O)N2CCNCC2)nn1	-6	1	-26	35	7	1
